Reference: PubChem BioAssay (EPA / NIEHS)
Active and inactive are the calls of the source. Rule for the calls: active = hit-call score of the fitted dose curve at least 0.9, where 1 is the maximum; inactive = score below 0.9.

How the values were obtained:
[1] = ATG_PBREM_CIS: Attagene CIS-FACTORIAL HepG2 Assay for human Phenobarbital-responsive Enhancer Module (PBREM) (AID 2282955); details: HepG2 PBREM cis-reporter, Attagene multiplexed transcription; actives raise or lower the signal
Procedure, shortened: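 Fluorescence of labelled reporter cDNA fragments, resolved by capillary electrophoresis, gives mRNA induction in transfected HepG2 cells treated for 24 h; DMSO serves as negative control and baseline.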

[2] = biological target: Paired box protein Pax-6 (Homo sapiens) (UniProt P26367); experiment: ATG_Pax6_CIS: Attagene CIS-FACTORIAL HepG2 Assay for human Paired Box 6 (PAX6) (AID 2282956); details: HepG2 CIS-FACTORIAL PAX6 reporter transcription, RNA readout; actives raise or lower the signal
Chain of Paired box protein Pax-6 (Homo sapiens) (P26367 whole entry, looked up): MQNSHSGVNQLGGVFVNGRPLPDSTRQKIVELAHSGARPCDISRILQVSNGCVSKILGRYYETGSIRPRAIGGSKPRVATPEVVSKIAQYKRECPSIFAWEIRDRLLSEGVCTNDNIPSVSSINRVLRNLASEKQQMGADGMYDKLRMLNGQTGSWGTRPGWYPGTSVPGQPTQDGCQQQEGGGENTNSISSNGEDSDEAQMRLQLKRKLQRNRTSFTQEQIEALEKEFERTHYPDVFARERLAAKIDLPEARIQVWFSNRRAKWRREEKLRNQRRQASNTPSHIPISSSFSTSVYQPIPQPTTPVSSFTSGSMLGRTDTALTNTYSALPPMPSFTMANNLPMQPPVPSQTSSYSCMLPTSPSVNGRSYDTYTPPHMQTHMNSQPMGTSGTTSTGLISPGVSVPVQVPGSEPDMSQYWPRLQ
Procedure, shortened: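 Values derive from bidirectional curve fitting of reporter mRNA signal relative to DMSO. HepG2 cells bearing transfected cis-regulated MRTUs were exposed for 24 h; transcripts were read by RT-PCR and capillary electrophoresis.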

[3] = ATG_PXRE_CIS: Attagene CIS-FACTORIAL HepG2 Assay for human Pregnane X Receptor Element (PXRE) (AID 2282957); details: HepG2 Attagene CIS-FACTORIAL PXRE reporter, mRNA; actives raise or lower the signal
Procedure, shortened: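 Using HepG2 transfected with multiple reporter transcription units, endogenous factor-driven transcription was scored as reporter mRNA after 24 h exposure.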

[4] = ATG_RORE_CIS: Attagene CIS-FACTORIAL HepG2 Assay for human RAR-related Orphan Receptor Element (RORE) (AID 2282959); details: HepG2 Attagene cis-factorial RORE reporter, mRNA; actives raise or lower the signal
Procedure, shortened: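 Cells were HepG2 carrying transfected cis-regulated reporter constructs, dosed for 24 hours. Total RNA was reverse-transcribed and reporter cDNA amplified, fluorescently labeled and sized by capillary electrophoresis. Activity was fitted bidirectionally relative to DMSO.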

[5] = biological target: Transcription factor Sp1 (Homo sapiens) (UniProt P08047); experiment: ATG_Sp1_CIS: Attagene CIS-FACTORIAL HepG2 Assay for human Specificity Protein 1 (Sp1) (AID 2282961); details: HepG2 Sp1 cis-reporter transcription, actives raise or lower the signal
Chain of Transcription factor Sp1 (Homo sapiens) (P08047 whole entry, looked up): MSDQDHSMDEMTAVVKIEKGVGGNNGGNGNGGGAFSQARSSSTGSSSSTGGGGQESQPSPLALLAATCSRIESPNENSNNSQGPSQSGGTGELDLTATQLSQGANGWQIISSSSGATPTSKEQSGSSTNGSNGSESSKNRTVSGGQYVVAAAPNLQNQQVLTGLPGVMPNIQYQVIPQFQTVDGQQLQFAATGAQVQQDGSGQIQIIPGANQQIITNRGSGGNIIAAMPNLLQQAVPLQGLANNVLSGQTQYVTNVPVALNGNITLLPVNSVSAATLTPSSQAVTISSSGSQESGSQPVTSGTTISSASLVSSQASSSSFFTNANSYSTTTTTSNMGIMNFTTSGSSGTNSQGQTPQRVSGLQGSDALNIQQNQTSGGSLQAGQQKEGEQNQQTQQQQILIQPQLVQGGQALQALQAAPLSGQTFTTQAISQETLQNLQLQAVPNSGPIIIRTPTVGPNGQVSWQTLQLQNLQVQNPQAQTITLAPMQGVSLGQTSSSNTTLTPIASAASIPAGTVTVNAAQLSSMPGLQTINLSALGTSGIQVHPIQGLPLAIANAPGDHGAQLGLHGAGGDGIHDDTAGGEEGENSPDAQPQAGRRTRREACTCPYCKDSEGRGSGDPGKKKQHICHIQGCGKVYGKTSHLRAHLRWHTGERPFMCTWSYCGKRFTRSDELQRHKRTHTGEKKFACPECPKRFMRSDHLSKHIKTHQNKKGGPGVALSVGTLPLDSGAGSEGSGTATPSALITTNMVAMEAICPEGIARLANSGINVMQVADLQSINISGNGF
Procedure, shortened: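 Endogenous Sp1 activity was gauged in human liver HepG2 cells bearing transfected reporter units under a cis-regulating promoter. After 24 h dosing, reporter mRNA was quantified by RT-PCR with capillary electrophoresis, and activity fitted bidirectionally versus DMSO.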

[6] = ATG_SREBP_CIS: Attagene CIS-FACTORIAL HepG2 Assay for human Sterol Regulatory Element Binding (SREBP) (AID 2282962); details: HepG2 Attagene cis-factorial SREBP reporter, mRNA; actives raise or lower the signal
Procedure, shortened: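 Values derive from bidirectional curve fitting with DMSO as baseline. The underlying measurement is reporter mRNA from cis-element-regulated units in transiently transfected HepG2, quantified by RT-PCR and capillary electrophoresis after 24 h exposure.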

[7] = biological target: Signal transducer and activator of transcription 3 (Homo sapiens) (UniProt P40763); experiment: ATG_STAT3_CIS: Attagene CIS-FACTORIAL HepG2 Assay for human Signal Transducer and Activator of Transcription 3 (STAT3) (AID 2282963); details: HepG2, Attagene cis-factorial STAT3 reporter transcription; actives raise or lower the signal
Chain of Signal transducer and activator of transcription 3 (Homo sapiens) (P40763 whole entry, looked up): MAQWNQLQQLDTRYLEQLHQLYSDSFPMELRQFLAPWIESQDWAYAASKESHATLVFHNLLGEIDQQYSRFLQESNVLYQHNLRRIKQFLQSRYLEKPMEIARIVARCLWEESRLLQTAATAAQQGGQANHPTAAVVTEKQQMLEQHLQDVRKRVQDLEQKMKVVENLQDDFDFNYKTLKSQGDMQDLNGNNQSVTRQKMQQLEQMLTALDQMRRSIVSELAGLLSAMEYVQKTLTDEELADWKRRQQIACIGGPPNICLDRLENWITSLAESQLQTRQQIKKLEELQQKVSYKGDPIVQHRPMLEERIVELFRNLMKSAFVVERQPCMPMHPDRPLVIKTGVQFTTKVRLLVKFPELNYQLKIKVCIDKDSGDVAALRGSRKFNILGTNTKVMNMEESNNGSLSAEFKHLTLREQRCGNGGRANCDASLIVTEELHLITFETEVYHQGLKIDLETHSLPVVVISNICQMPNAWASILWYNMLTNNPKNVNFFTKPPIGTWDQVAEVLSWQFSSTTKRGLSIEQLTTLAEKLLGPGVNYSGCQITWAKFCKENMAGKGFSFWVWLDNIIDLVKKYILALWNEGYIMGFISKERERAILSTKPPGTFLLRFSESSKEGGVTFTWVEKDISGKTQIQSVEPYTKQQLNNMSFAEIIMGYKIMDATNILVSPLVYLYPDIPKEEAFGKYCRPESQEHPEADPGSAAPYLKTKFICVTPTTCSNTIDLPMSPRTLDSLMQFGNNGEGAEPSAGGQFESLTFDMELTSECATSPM
Procedure, shortened: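 Readout is reporter transcript quantified by RT-PCR and capillary electrophoresis, with 6-FAM primer extension and HpaI digestion. Total RNA is taken 24 h after dosing transiently transfected HepG2 carrying cis-regulated reporter units. Bidirectional fit against DMSO.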

[8] = ATG_TA_CIS: Attagene CIS-FACTORIAL HepG2 Assay for human TA Basal Promoter (AID 2282964); details: HepG2 Attagene CIS-factorial TA basal promoter reporter; actives raise or lower the signal
Procedure, shortened: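 HepG2 cells transiently transfected with multiplexed cis-promoter reporter units, dosed 24 h. Reporter mRNA measured by RT-PCR, 6-FAM labelling, HpaI digestion and capillary electrophoresis; bidirectional fit versus DMSO baseline, serving as background control.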

[9] = ATG_PPRE_CIS: Attagene CIS-FACTORIAL HepG2 Assay for human Peroxisome Proliferator-activated Response Element (PPRE) (AID 2282958); details: HepG2 PPRE cis-element reporter, Attagene transcription factor profiling; actives raise or lower the signal
Procedure, shortened: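 Cells are first transfected transiently with the multiplexed reporter library, then dosed for 24 h. Total RNA is reverse-transcribed, amplified, fluorescently end-labeled and HpaI-cut before capillary electrophoresis; activity is fitted bidirectionally against DMSO controls.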

[10] = ATG_Sox_CIS: Attagene CIS-FACTORIAL HepG2 Assay for human SRY-box transcription factor (SOX) (AID 2282960); details: HepG2 Attagene cis-factorial SOX reporter, mRNA; actives raise or lower the signal
Procedure, shortened: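 Transient MRTU transfection of HepG2; 24 h compound incubation; TriZol RNA, oligo(dT) RT, PCR, 6-FAM primer extension, HpaI cut, CE. Bidirectional fit, DMSO = baseline.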

## CC(C)(c1ccccc1)c1ccc(Nc2ccc(C(C)(C)c3ccccc3)cc2)cc1
[1]
  outcome: inactive
[2]
  outcome: inactive
[3]
  AC50: 2.03 µM (active)
[4]
  outcome: inactive
[5]
  outcome: inactive
[6]
  outcome: inactive
[7]
  outcome: inactive
[8]
  outcome: inactive

## CCCCCCCCCCCCCCCCCCOS(=O)(=O)O
[2]
  outcome: inactive
[3]
  outcome: inactive
[9]
  outcome: inactive
[4]
  outcome: inactive
[10]
  outcome: inactive
[5]
  outcome: inactive
[6]
  AC50: 52.7 µM (active)
[7]
  outcome: inactive
[8]
  AC50: 12.4 µM (active)

## CCCCCCCCCCCCCc1ccccc1
[2]
  outcome: inactive
[3]
  outcome: inactive
[9]
  outcome: inactive
[4]
  outcome: inactive
[10]
  outcome: inactive
[5]
  outcome: inactive
[6]
  outcome: inactive
[7]
  outcome: inactive
[8]
  outcome: inactive

## CCC(C)c1ccccc1 (centres undefined)
[2]
  outcome: inactive
[3]
  outcome: inactive
[9]
  outcome: inactive
[4]
  outcome: inactive
[10]
  outcome: inactive
[5]
  outcome: inactive
[6]
  outcome: inactive
[7]
  outcome: inactive
[8]
  outcome: inactive

## CC/C=C\C/C=C\C/C=C\CCCCCCCC(=O)OC
[2]
  outcome: inactive
[3]
  AC50: 7.37 µM (active)
[9]
  outcome: inactive
[4]
  AC50: 164 µM (active)
[10]
  outcome: inactive
[5]
  AC50: 128 µM (active)
[6]
  outcome: inactive
[7]
  outcome: inactive
[8]
  outcome: inactive

## CCCCC/C=C\C/C=C\CCCCCCCC(=O)O
[2]
  AC50: 133 µM (active)
[3]
  AC50: 64.1 µM (active)
[9]
  AC50: 35.1 µM (active)
[4]
  AC50: 39.6 µM (active)
[10]
  outcome: inactive
[5]
  outcome: inactive
[6]
  outcome: inactive
[7]
  outcome: inactive
[8]
  AC50: 100 µM (active)

## CCN(CC)c1cccc(C)c1
[2]
  outcome: inactive
[3]
  AC50: 27.7 µM (active)
[9]
  outcome: inactive
[4]
  outcome: inactive
[10]
  outcome: inactive
[5]
  outcome: inactive
[6]
  outcome: inactive
[7]
  outcome: inactive
[8]
  outcome: inactive

## CCCCCCCCCCCCCC(=O)OC(C)C
[2]
  outcome: inactive
[3]
  outcome: inactive
[9]
  outcome: inactive
[4]
  outcome: inactive
[10]
  outcome: inactive
[5]
  outcome: inactive
[6]
  outcome: inactive
[7]
  outcome: inactive
[8]
  outcome: inactive

## CCOB(OCC)OCC
[2]
  outcome: inactive
[3]
  outcome: inactive
[9]
  outcome: inactive
[4]
  outcome: inactive
[10]
  outcome: inactive
[5]
  outcome: inactive
[6]
  outcome: inactive
[7]
  outcome: inactive
[8]
  outcome: inactive

## CC(=O)C(C)C
[2]
  outcome: inactive
[3]
  outcome: inactive
[9]
  outcome: inactive
[4]
  outcome: inactive
[10]
  outcome: inactive
[5]
  outcome: inactive
[6]
  outcome: inactive
[7]
  outcome: inactive
[8]
  outcome: inactive

## Cn1cccc1
[2]
  outcome: inactive
[3]
  outcome: inactive
[9]
  outcome: inactive
[4]
  outcome: inactive
[10]
  outcome: inactive
[5]
  AC50: 25.7 µM (active)
[6]
  outcome: inactive
[7]
  outcome: inactive
[8]
  outcome: inactive

## CC(C)C(=O)OCCc1ccccc1
[2]
  outcome: inactive
[3]
  outcome: inactive
[9]
  outcome: inactive
[4]
  outcome: inactive
[10]
  outcome: inactive
[5]
  outcome: inactive
[6]
  outcome: inactive
[7]
  outcome: inactive
[8]
  outcome: inactive

## COc1nccnc1CC(C)C
[2]
  outcome: inactive
[3]
  outcome: inactive
[9]
  outcome: inactive
[4]
  outcome: inactive
[10]
  outcome: inactive
[5]
  outcome: inactive
[6]
  outcome: inactive
[7]
  outcome: inactive
[8]
  outcome: inactive

## Cc1cc(C)n(CO)n1
[2]
  outcome: inactive
[3]
  outcome: inactive
[9]
  outcome: inactive
[4]
  outcome: inactive
[10]
  outcome: inactive
[5]
  outcome: inactive
[6]
  outcome: inactive
[7]
  outcome: inactive
[8]
  outcome: inactive

## Nc1ccnc(=O)[nH]1
[2]
  outcome: inactive
[3]
  outcome: inactive
[9]
  outcome: inactive
[4]
  outcome: inactive
[10]
  outcome: inactive
[5]
  outcome: inactive
[6]
  outcome: inactive
[7]
  outcome: inactive
[8]
  outcome: inactive

## CCCCCCCCCCCC(C)=O
[2]
  outcome: inactive
[3]
  AC50: 25.6 µM (active)
[9]
  AC50: 159 µM (active)
[4]
  outcome: inactive
[10]
  outcome: inactive
[5]
  AC50: 154 µM (active)
[6]
  AC50: 141 µM (active)
[7]
  outcome: inactive
[8]
  outcome: inactive

## CN1CCN(C)CC1
[2]
  outcome: inactive
[3]
  outcome: inactive
[9]
  outcome: inactive
[4]
  outcome: inactive
[10]
  outcome: inactive
[5]
  outcome: inactive
[6]
  outcome: inactive
[7]
  outcome: inactive
[8]
  outcome: inactive

## CCCCCCCC(=O)OCC(COC(=O)CCCCCCC)OC(=O)CCCCCCC
[2]
  outcome: inactive
[3]
  outcome: inactive
[9]
  outcome: inactive
[4]
  outcome: inactive
[10]
  outcome: inactive
[5]
  outcome: inactive
[6]
  outcome: inactive
[7]
  outcome: inactive
[8]
  outcome: inactive

## CCCCCC[C@@H](O)C/C=C\CCCCCCCC(=O)OCC(O)CO (some centres undefined)
[2]
  AC50: 134 µM (active)
[3]
  outcome: inactive
[9]
  AC50: 11 µM (active)
[4]
  outcome: inactive
[10]
  outcome: inactive
[5]
  AC50: 190 µM (active)
[6]
  AC50: 122 µM (active)
[7]
  outcome: inactive
[8]
  AC50: 150 µM (active)

## CCCCCCCCCCCC(=O)OCC
[2]
  outcome: inactive
[3]
  outcome: inactive
[9]
  outcome: inactive
[4]
  outcome: inactive
[5]
  outcome: inactive
[6]
  outcome: inactive
[7]
  outcome: inactive
[8]
  outcome: inactive

## C=C(C)C1CC=C(C)C(OC(C)=O)C1 (centres undefined)
[2]
  outcome: inactive
[3]
  outcome: inactive
[9]
  outcome: inactive
[4]
  outcome: inactive
[10]
  outcome: inactive
[5]
  outcome: inactive
[6]
  outcome: inactive
[7]
  outcome: inactive
[8]
  outcome: inactive

## CC(c1cc(C(C)(C)C)cc(C(C)(C)C)c1O)c1cc(C(C)(C)C)cc(C(C)(C)C)c1O
[2]
  outcome: inactive
[3]
  AC50: 0.078 µM (active)
[9]
  outcome: inactive
[4]
  outcome: inactive
[10]
  outcome: inactive
[5]
  outcome: inactive
[6]
  outcome: inactive
[7]
  outcome: inactive
[8]
  outcome: inactive

## Cc1ccccc1CCO
[2]
  outcome: inactive
[3]
  AC50: 26.6 µM (active)
[9]
  outcome: inactive
[4]
  outcome: inactive
[10]
  outcome: inactive
[5]
  outcome: inactive
[6]
  outcome: inactive
[7]
  outcome: inactive
[8]
  outcome: inactive

## CC(C)=NNC(N)=S
[2]
  outcome: inactive
[3]
  outcome: inactive
[9]
  outcome: inactive
[4]
  outcome: inactive
[10]
  outcome: inactive
[5]
  outcome: inactive
[6]
  outcome: inactive
[7]
  outcome: inactive
[8]
  outcome: inactive
